Rv3671c protease = inhibitors of M. tuberculosis serine protease Rv3671c; inhibition, % at 5.96 µM; AID 2606; 0.048% of 320,000 active; P9WHR9; in the data active means inhibition above about 38%;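 further: extracellular domain of Rv3671c used as enzyme; 0% = enzyme with DMSO and 100% = no enzyme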
RecA intein inh = inhibitors of M. tuberculosis RecA intein splicing | inhibition, % (test concentration not listed) | cell-free RecA intein splicing, fluorescence | AID 2221 | 0.75% of 290,000 active; in the data active means inhibition above about 30%; inconclusive means no clear call, values can overlap the other calls;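 further: 0% = vehicle wells and 100% = reference inhibitor control wells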
Target sequence (P9WHJ3 whole entry, looked up): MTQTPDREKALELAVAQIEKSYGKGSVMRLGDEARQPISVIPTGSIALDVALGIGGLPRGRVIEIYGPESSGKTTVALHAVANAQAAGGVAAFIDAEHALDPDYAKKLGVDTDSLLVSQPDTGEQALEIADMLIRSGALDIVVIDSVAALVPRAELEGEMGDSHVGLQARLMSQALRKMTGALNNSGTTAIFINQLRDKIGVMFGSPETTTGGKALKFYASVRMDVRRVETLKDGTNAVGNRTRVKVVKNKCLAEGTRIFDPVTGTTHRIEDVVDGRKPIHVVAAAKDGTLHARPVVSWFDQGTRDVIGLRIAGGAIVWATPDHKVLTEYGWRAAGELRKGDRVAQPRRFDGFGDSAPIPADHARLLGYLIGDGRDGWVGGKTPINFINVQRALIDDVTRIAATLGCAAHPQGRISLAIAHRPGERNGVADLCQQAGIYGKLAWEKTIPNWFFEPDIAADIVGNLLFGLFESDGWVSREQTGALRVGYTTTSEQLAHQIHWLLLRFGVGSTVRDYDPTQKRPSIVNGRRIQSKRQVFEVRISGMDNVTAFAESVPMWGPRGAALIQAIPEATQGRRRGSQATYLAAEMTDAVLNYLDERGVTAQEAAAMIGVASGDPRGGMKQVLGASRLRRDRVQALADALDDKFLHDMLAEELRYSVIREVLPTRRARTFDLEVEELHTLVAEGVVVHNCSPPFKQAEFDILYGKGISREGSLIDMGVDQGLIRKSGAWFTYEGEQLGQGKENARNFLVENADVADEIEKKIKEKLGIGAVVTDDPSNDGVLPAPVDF
GDH-TPI counter = counter-screen for M. tuberculosis FBA inhibitors: GDH-TPI coupled enzymes. AID 588335. 1.2% of 360,000 active. GDH-TPI coupled enzyme counterscreen, NADH absorbance. inhibition, % at 4.8 µM; in the data active means inhibition above about 30%;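 further: 0% = DMSO wells and 100% = wells lacking the enzyme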
Mtb betalactam = beta-lactam sensitization of Mtb H37Rv. M. tuberculosis H37Rv growth with meropenem, percent inhibition. inhibition, % at 25 µM. 0.27% of 330,000 active. AID 434955; call rule not given here;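 further: growth measured after seven days incubation then overnight dye step; 0% = bacteria only wells and 100% = bacteria with antibiotic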
Mtb FBA inh = Mtb fructose-bisphosphate aldolase inhibition | P9WQA3 | purified M. tuberculosis FBA, fluorescence read-out | inhibition, % at 1 µM | 2.3% of 360,000 active | AID 588726; in the data active means inhibition above about 27%;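 further: 0% = vehicle and 100% = reference inhibitor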
UGM FP inh = Mtb UDP-galactopyranose mutase inhibition. AID 504406. 0.06% of 320,000 active. inhibition, % at 10 µM. purified UGM, fluorescence polarization probe displacement; in the data active means inhibition above about 10%, passing the limit was not always enough; inconclusive means no clear call, values can overlap the other calls
Starred values were filed as active, the others as inactive; i = inactive; ? = inconclusive; . = not tested or not shown; + = active, no number. Most compounds without a hit are left out; they make up all but 4% or so of the library.

SMILES	Rv3671c protease	RecA intein inh	GDH-TPI counter	Mtb betalactam	Mtb FBA inh	UGM FP inh
O=c1c(-c2ccc3c(c2)OCCO3)coc2c(CN3CCOCC3)c(O)ccc12	-2.8	0.2	7.9	-3.4	14.4	-0.3
Cn1cc(C(=O)N/N=C/C(Br)=C/c2ccccc2)ccc1=O	-6.6	-0.2	43.6*	25.1	1.7	0.5
O=C(O)c1ccc(N2N=C(c3ccccc3)CC2c2ccccc2)cc1 (stereo not given)	2.0	-429.3	32.2*	8.3	+	2.5
O=C(N/N=C\c1ccc[nH]1)c1cncc(Br)c1	7.8	-1.4	25.8	98.2	3.6	-1.0
CCc1cc(=O)oc2c(C)c(OCC(=O)N3C[C@H]4C[C@@H](C3)c3cccc(=O)n3C4)ccc12	-2.7	-0.1	13.7	-7.7	6.4	3.0
O=C1c2cccc3cccc(c23)C(=O)N1CC1CCN(CC(O)COc2ccc3ccccc3c2)CC1 (stereo not given)	-7.3	-1.3	42.0*	100.2	4.5	2.1
COc1ccc(NC(=O)Cc2ccc(Cl)c(Cl)c2)cn1	2.5	6.9	1.9	1.6	1.5	3.9
COc1ccc(S(=O)(=O)N2CCN(C(=O)NCc3ccc(OC)c(OC)c3)CC2)cc1	-0.7	1.8	6.9	-3.1	0.9	2.4
COCCNC(=O)c1c(N)n(CCCn2ccnc2)c2nc3ccccc3nc12	-19.1	i	15.7	2.5	131.6*	-1.2
CCOC(=O)c1ccc2nc(NC(=O)c3cccs3)sc2c1	-11.9	-5.4	37.8*	84.2	25.2	0.3
COc1cccc(OCC(=O)NC2CCS(=O)(=O)C2)c1 (stereo not given)	.	.	3.1	.	-1.0	.
CC1(C)CC(NC(=O)Nc2ccc([N+](=O)[O-])cc2)CC(C)(C)N1	-5.4	0.6	31.7*	9.1	-0.8	2.0
COc1cc(-c2nc3ccc(C)cn3c2NCc2ccccc2)ccc1SC1CCCCC1	4.7	0.2	12.3	98.1	38.7*	-1.0
Cc1ccc(C(=O)Nc2sc3c(c2C(=O)O)CCCC3)o1	-1.1	-2.5	35.8*	11.1	14.1	1.1
O=c1[nH]c(=O)n(Cc2ccccc2)c2nc(-c3cccs3)n(CCO)c12	3.4	-8.3	.	-10.2	.	0.3
O=C(Nc1ccc(C(F)(F)F)cc1)C1=NN(C2CCS(=O)(=O)C2)C(=O)CC1 (stereo not given)	-5.7	.	1.8	2.9	3.6	1.0
CN(C)c1ccc(/C=N/NC(=O)c2ccn(C)n2)cc1	8.1	-2.2	33.1*	-7.2	-3.0	-1.0
O=C(Nc1ccccc1)c1n[nH]c(Cn2cncn2)n1	-3.2	1.2	-3.8	-4.6	-0.1	-1.0
Cn1nc(-c2ccccc2)c2ncc(C(F)(F)F)cc21	-5.6	1.0	6.1	-10.0	28.2*	-5.8
O=c1c(O)c(-c2cc(O)c(O)c(O)c2)oc2cc(O)cc(O)c12	-38.9	.	32.4*	8.9	-2.7	-2.2
Cc1ccc(OCC(=O)N/N=C/C=C/c2ccco2)cc1C	-3.3	5.4	36.6*	-1.7	-2.0	1.7
C=CCn1c(N)c(C(=O)NCC2CCCO2)c2nc3ccccc3nc21 (stereo not given)	-122.9	i	4.1	4.1	144.2*	2.9
CCCc1[nH]nc2c1C(c1ccc(O)c(OC)c1)C(C#N)=C(N)O2 (stereo not given)	9.4	79.1*	-9.2	-2.4	0.2	1.3
O=C1C(Oc2ccccc2)C(c2ccc3c(c2)OCO3)N1CCc1ccc(F)cc1 (stereo not given)	6.4	-11.8	33.3*	?	2.4	-0.4
Cc1ccc2oc(-c3ccc(NC(=O)c4ccc5c(c4)OCO5)cc3)nc2c1	-3.2	-5.3	-5.0	-3.7	8.6	0.2
SMILES	Rv3671c protease	RecA intein inh	GDH-TPI counter	Mtb betalactam	Mtb FBA inh	UGM FP inh
COc1cccc(C2C3=C(CCCC3=O)Nc3[nH]n(-c4ccccc4)c(=O)c32)c1 (stereo not given)	-1.2	0.2	21.3	-0.2	-0.2	-1.0
CCOC(=O)c1ccc2nc(C(F)(F)F)[nH]c(=O)c2c1	-0.7	.	4.8	10.5	42.0*	3.1
Cc1ccccc1CNC(=O)c1[nH]c(C(F)(F)F)nc1-c1ccccc1	.	.	.	.	-1.4	.
Cn1ncc2c(=O)[nH]c(N)nc21	.	.	-2.3	.	-1.4	.
CN(C)S(=O)(=O)c1ccc(Cl)c(NC(=O)CN2C(=O)NC3(CCc4ccccc43)C2=O)c1 (stereo not given)	-12.9	.	6.9	-1.4	-0.9	1.8
CNc1ncc(C(=O)c2ccc(Cl)cc2)s1	-2.5	0.7	46.8*	8.1	-1.8	0.5
CCOc1ccccc1Oc1c(C)oc2c(CN3CCN(C)CC3)c(O)ccc2c1=O	3.6	.	42.1*	-5.0	138.5*	-2.4
C[C@H]1CN(C2CCCCC2)C(=O)[C@@H]1CC(=O)Nc1ccc(Br)cc1	.	.	-0.5	.	-1.4	.
NC(=O)[C@H](Cc1cc2ccccc2s1)NC(=O)[C@@H]1CC2(CC(c3cccc(NC(=O)[C@@H]4CCC(=O)N4)c3)=NO2)CN1C(=O)/C=C/c1c(F)cccc1Cl (stereo not given in full)	-129.5	32.7*	3.1	75.1	-2.5	-1.4
COc1ccccc1Oc1c(C)oc2c(CN3CCOCC3)c(O)ccc2c1=O	8.3	-1.8	20.6	1.5	180.5*	-0.1
CCOC(=O)CCc1c(C)c2ccc(O)cc2oc1=O	-8.0	-28.7	0.6	2.0	+	-1.6
COC(=O)c1ccc(CNCC(O)COc2ccc(-c3ccccc3)cc2)cc1 (stereo not given)	-10.5	0.3	-1.5	8.6	3.9	0.6
Cc1cc(=O)oc2c3c(cc(OCC(=O)NCCC(=O)O)c12)OC(C)(C)CC3	.	-1.9	25.3	2.3	+	2.5
COCC(=O)N(C)C[C@H]1N[C@@](C)(C(=O)OC)[C@H]2C(=O)N(C)C(=O)[C@@H]12	0.1	.	-15.4	4.5	-0.2	.
CSc1nc(N)c(C#N)c(-c2ccc(Cl)cc2)c1C#N	-54.7	0.7	32.8*	1.9	4.0	0.0
CCCC1CCC(c2ccc(OCC)cc2)=CC1=O (stereo not given)	.	7.1	7.7	-3.6	-0.1	5.1
CNc1nc2sc3c(c2c(=O)n1C)CC(C)(C)SC3	1.5	4.6	8.2	17.6	184.9*	1.3
CCNc1nc(NCC)nc(N/N=C/c2ccc(O)c(O)c2)n1	2.5	-5.3	10.5	-1.2	-3.0	2.5
CC(C)C(=O)Nc1cccc(-c2cn3ccccc3n2)c1	-1.0	3.5	7.9	-5.2	0.9	0.2
O=C(NCc1cccnc1)c1csc([C@H]2C[C@H](O)[C@@H](CO)O2)n1	.	.	-2.6	.	0.4	.
O=C(N/N=C/c1c(Cl)nc2ccccn2c1=O)c1cccnc1	-2.7	4.0	31.2*	-3.0	16.9	-1.0
Cc1ccc2c(c1)[nH]c1c(=O)n(CCN3CCCCC3)cnc12	0.8	-0.4	3.8	-8.9	9.4	-0.1
CCOC(=O)c1ccc(Nc2nc(C(=O)OCC)nc3ccccc23)cc1	-95.4	1.3	35.0*	25.7	0.7	-1.9
O=C(COc1ccc2c3c(c(=O)oc2c1)CCC3)N1CCCCC1	5.6	-0.6	3.7	2.6	26.1	0.3
O=C1N/C(=N\N=C\c2ccccn2)SC1Cc1cccc(SC(F)F)c1 (stereo not given)	-2.6	2.1	47.0*	99.4	0.3	0.0
CCCN(C(=O)c1cnccn1)c1c(N)n(Cc2ccccc2)c(=O)[nH]c1=O	2.9	.	-2.5	-1.3	-3.2	-0.6

Screening data deposited in PubChem by several laboratories.
